Wnt act: activators of Wnt/beta-catenin signaling | Wnt/beta-catenin reporter cell assay, activator, plate reader | activation, % at 9.35 µM | 1.2% of 300,000 active | AID 743398; in the data active = activation above about 30%, passing the limit was not always enough; inconclusive = no clear call, values can overlap the other calls
hcDAF-12 act: H. contortus DAF-12 activation, primary screen | HEK293 hcDAF-12 lit1-tk-luc reporter, luminescence; 0% DMSO, 100% Δ7-dafachronic acid | 1.4% of 370,000 active | activation, % at 6.8 µM;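 active = activation above the mean of all tested compounds plus 3 SD, cut at about 5.5% in these data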
hgDAF-12 ag: activates the H. glycines DAF-12 receptor ligand-binding domain | HEK293 GAL4-hgDAF12 UAS-luciferase reporter, agonist luminescence; normalized to butyrate control | activation, % at 6.8 µM | AID 687014 | 1.8% of 370,000 active;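 active = activation above a cutoff set at the mean of all screened compounds plus 3 SD, cut at about 10% in these data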
esBAF inh: inhibitors of esBAF chromatin remodeling in mouse ES cells; 2% of 350,000 active; AID 602393; reporter increase, % at 12.5 µM; Bmi1-luciferase knock-in reporter, 24 h; 100% = twice the neutral-well signal; in the data active = activation above about 40%; inconclusive = no clear call, values can overlap the other calls;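 also: a rise in the Bmi1 reporter signal indicates esBAF inhibition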
ssDAF12 agonist: activators of S. stercoralis DAF-12 nuclear receptor; activation, % at 6.8 µM; HEK293 ssDAF-12/GRIP1 lit1-tk-luc reporter, luminescence; % of 3 µM dafachronic acid response; 1% of 370,000 active;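 active = activation above the mean over all tested compounds plus 3 SD, cut at about 0.9% in these data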
DAX1 inh: inhibitors of DAX1 repression of SF-1 activated StAR promoter | HEK293T StAR-luciferase reporter, SF-1/DAX-1 repression relief | inhibition, % at 6.8 µM | 1.1% of 370,000 active;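 active = inhibition above the mean over all tested compounds plus 3 SD, cut at about 3.6% in these data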;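 also: higher inhibition means more luminescence from relief of DAX-1 repression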
Of the large screens only hits and unclear results are named; the others gave an inactive call. Most compounds without a hit are left out; they make up all but 4.2% or so of the library.

Cc1cc(NC(=S)NC(=O)CC(C)C)ccc1Br	esBAF inh 58
C[C@@H]1CCCCO[C@@H](CN(C)Cc2ccc(C(=O)O)cc2)[C@H](C)CN([C@H](C)CO)C(=O)c2cc(NS(=O)(=O)c3cn(C)cn3)ccc2O1	none (no result: Wnt act, hcDAF-12 act, hgDAF-12 ag, ssDAF12 agonist, DAX1 inh)
COc1cccc(-c2cc(C(=O)NN3CCOCC3)c3ccccc3n2)c1	none (no result: Wnt act, esBAF inh)
O=C(C[C@H]1C=C[C@@H](NC(=O)Nc2cc(F)ccc2F)[C@H](CO)O1)NCc1ccccn1	none (no result: Wnt act, hcDAF-12 act, hgDAF-12 ag, ssDAF12 agonist, DAX1 inh)
O=C(Cc1c[nH]c2ccccc12)Nc1ccc(Nc2ccncc2)cc1	hcDAF-12 act 6.0 (no result: esBAF inh)
C[C@@H]1CN([C@@H](C)CO)C(=O)c2cc(C#CCN(C)C)cnc2O[C@@H]1CN(C)C(=O)Cc1ccccc1	none (no result: Wnt act, hcDAF-12 act, hgDAF-12 ag, ssDAF12 agonist, DAX1 inh)
COc1ccc(C(=O)C=CNNC(=O)c2ccc(Cl)cc2)cc1	none
CO[C@H]1CN(C)C(=O)c2cc(NC(C)=O)ccc2OC[C@@H](C)N(C(=O)CC2CC2)C[C@@H]1C	none (no result: Wnt act, hcDAF-12 act, hgDAF-12 ag, ssDAF12 agonist, DAX1 inh)
Cc1cc2ncn(C(=O)N3CCC(C)CC3)c2cc1C	esBAF inh 54 (no result: Wnt act)
O=C(/C=C\c1ccco1)NC(=S)Nc1ccccc1O	none (no result: esBAF inh)
O=C(COc1ccccc1)OCC(=O)c1c[nH]c2ccccc12	none
Cc1nc2ccc(NC(=O)Cc3cccs3)cc2s1	Wnt act 61, esBAF inh 71
O=C(CN(CCc1ccccc1)S(=O)(=O)c1ccc(Cl)cc1)N/N=C/c1ccc2c(c1)OCO2	Wnt act 34.0 (no result: esBAF inh)
C/C=C/c1ccc2c(c1)O[C@@H](CN(C)C(=O)Cc1ccccc1)[C@@H](C)CN([C@@H](C)CO)S2(=O)=O	none (no result: Wnt act, hcDAF-12 act, hgDAF-12 ag, ssDAF12 agonist, DAX1 inh)
C[C@H](CO)N1C[C@H](C)[C@H](CN(C)S(=O)(=O)c2ccccc2)OCc2cn(nn2)CCCC1=O	none (no result: Wnt act, hcDAF-12 act, hgDAF-12 ag, ssDAF12 agonist, DAX1 inh)
CC1C(=O)Nc2ccccc2N1C(=O)c1ccc(O)cc1 (stereo not given)	none
Cc1cccc(C)c1NC(=O)c1c[nH]c2ccccc12	hcDAF-12 act 6.2, esBAF inh 49
Clc1ccc(-n2ncc3c(NCc4ccc5c(c4)OCO5)ncnc32)cc1	none
Cc1ccc(O)c(NC(=O)c2cc(-c3ccccc3)on2)c1	esBAF inh 75.9
C=CCn1cc(/C=N/N2C(=O)C3C4C=CC(C4)C3C2=O)c2ccccc21 (stereo not given)	none (no result: esBAF inh)
CN(C)/C=C1\C(=O)N(c2ccc([N+](=O)[O-])cc2)N=C1c1ccccc1	esBAF inh 52.6 (no result: Wnt act)
C[C@@H]1CCCCO[C@H](CN(C)S(=O)(=O)c2ccccc2)[C@@H](C)CN([C@@H](C)CO)C(=O)c2cc(NC(=O)Nc3cccc4ccccc34)ccc2O1	none (no result: Wnt act, hcDAF-12 act, hgDAF-12 ag, ssDAF12 agonist, DAX1 inh)
Cn1cnc(S(=O)(=O)N2C[C@H](O)COC[C@H]3O[C@H](CC(=O)NC4Cc5ccccc5C4)CC[C@@H]32)c1	none (no result: Wnt act, hcDAF-12 act, hgDAF-12 ag, ssDAF12 agonist, DAX1 inh)
O=c1cc(-c2ccccc2Cl)oc2c(Br)ccc(O)c12	esBAF inh 83.1
COc1cccc(/C=C/C(=O)Nc2cccc(C(C)=O)c2)c1OC	none (no result: esBAF inh)
CC(C)c1ccc(C2OCC(C)([N+](=O)[O-])CO2)cc1 (stereo not given)	DAX1 inh 3.9
COC(=O)c1ccc(NC(=O)Nc2ccc(F)cc2F)cc1	hgDAF-12 ag 13, esBAF inh 79
CN(C)C(=S)c1ccc2ccccc2n1	none (no result: Wnt act)
O=C(/C=C/c1cccs1)Nc1ccc([N+](=O)[O-])cc1	Wnt act 31 (no result: esBAF inh)
Cc1cc(=O)oc2cc(OCc3c(F)cccc3Cl)ccc12	Wnt act 42 (no result: esBAF inh)
Cc1ccc(S(=O)(=O)N(C)C[C@@H]2Oc3c(NC(=O)c4nc5ccccc5s4)cccc3C(=O)N([C@@H](C)CO)C[C@H]2C)cc1	none (no result: Wnt act, hcDAF-12 act, hgDAF-12 ag, ssDAF12 agonist, DAX1 inh)
C[C@@H](O)C#Cc1ccc2c(c1)O[C@H](CN(C)C(=O)C1CCCCC1)[C@@H](C)CN([C@@H](C)CO)S2(=O)=O	none (no result: Wnt act, hcDAF-12 act, hgDAF-12 ag, ssDAF12 agonist, DAX1 inh)
CC(=O)N[C@@H]1CC[C@H](CCNC(=O)C2CC2)O[C@@H]1CO	none (no result: Wnt act, hcDAF-12 act, hgDAF-12 ag, ssDAF12 agonist, DAX1 inh)
COc1ccc(/C(N)=N/OC(=O)c2ccco2)cc1	hgDAF-12 ag 11, DAX1 inh 3.9
COc1ccc(S(=O)(=O)N[C@H]2CC[C@H](CC(=O)NCCc3ccncc3)O[C@H]2CO)cc1	none (no result: Wnt act, hcDAF-12 act, hgDAF-12 ag, ssDAF12 agonist, DAX1 inh)
Cc1ccc(NC(=O)NC2CCCCCCC2)cc1	Wnt act 35 (no result: esBAF inh)
Cc1cc(C)nc(N/N=C/c2ccccc2OCc2ccccc2)n1	none
CC(C)NC(=O)C1C(c2ccc(C(F)(F)F)cc2)=Nc2ccccc2N1C(=O)c1cccc2ccccc12 (stereo not given)	ssDAF12 agonist 1.1 (no result: esBAF inh)
COc1ccc(/C=C(\NC(=O)c2ccc(OC)cc2)C(=O)Nc2cccc(C(=O)O)c2)cc1	esBAF inh 46.1
O=C(COC(=O)COc1cccc(C(F)(F)F)c1)Nc1ccc(N2CCOCC2)cc1	hcDAF-12 act 6.1
N#Cc1ccccc1NC(=S)NC(=O)c1cccs1	hcDAF-12 act 6.0, esBAF inh 45
CCOC(=O)CSc1nc2cc(OCC)ccc2cc1C#N	hgDAF-12 ag 11, esBAF inh 62 (no result: Wnt act)
COC(=O)C1(C(=O)OC)C[C@H](/C=C/c2ccccc2)N(Cc2ccccc2OC)[C@@H]1c1ccccc1	DAX1 inh 3.9 (no result: esBAF inh)
c1ccc2[nH]c(N3CCOCC3)nc2c1	none (no result: Wnt act)
Cc1cc(N2CCCCC2)nc2ccc(NC(=O)CCC(=O)NCCC(C)C)cc12	Wnt act 43, esBAF inh 74
C[C@@H]1CN([C@@H](C)CO)C(=O)c2cc(NS(=O)(=O)c3cn(C)cn3)ccc2O[C@@H](C)CCCCO[C@H]1CN(C)C(=O)CCC(F)(F)F	none (no result: Wnt act, hcDAF-12 act, hgDAF-12 ag, ssDAF12 agonist, DAX1 inh)
CCn1c(SCc2nc3ccccc3s2)nc2cc(S(=O)(=O)N3CCOCC3)ccc21	Wnt act inconclusive, esBAF inh 62
CCOC(=O)c1c(C)[nH]c(C(C)=NNC(=O)c2cccs2)c1C	Wnt act 61, hgDAF-12 ag 12, esBAF inh 77, DAX1 inh 4.0
CC(=O)Nc1ccc(NC(=O)c2cccc3ccccc23)cc1	none
CNC[C@H]1Oc2ccc(NS(=O)(=O)c3ccc(Cl)cc3)cc2C(=O)N([C@@H](C)CO)C[C@H]1C	none (no result: Wnt act, hcDAF-12 act, hgDAF-12 ag, ssDAF12 agonist, DAX1 inh)
Cc1cc2ncn(C(=O)c3ccc4c(c3)OCO4)c2cc1C	none
Cc1ccc(-c2ccc(NC(=O)C3C4C=CC(C4)C3C(=O)O)cc2)o1 (stereo not given)	hgDAF-12 ag 13, esBAF inh 59 (no result: Wnt act)
O=C(CCc1nc(-c2cccs2)no1)Nc1cnc2ccccc2c1	ssDAF12 agonist 1.7 (no result: esBAF inh)
CO[C@H]1CN(C)C(=O)c2cc(NC(=O)Nc3ccccc3)ccc2OC[C@@H](C)NC[C@H]1C	none (no result: Wnt act, hcDAF-12 act, hgDAF-12 ag, ssDAF12 agonist, DAX1 inh)
COc1ccc(-n2nc3cc(C)c(NC(=O)c4cccnc4)cc3n2)cc1	none
O=C(Nc1c(C(=O)O)[nH]c2ccccc12)NC1CCCCC1	ssDAF12 agonist 1.2
COC(=O)C[C@H]1CC[C@H]2[C@@H](COc3ccc(NC(=O)c4cc(F)cc(F)c4)cc3C(=O)N2C)O1	none (no result: Wnt act, hcDAF-12 act, hgDAF-12 ag, ssDAF12 agonist, DAX1 inh)
COc1ccc(C(=O)C=Cc2cccs2)c(O)c1	Wnt act 48, hgDAF-12 ag 11, esBAF inh 45

Screening data: PubChem BioAssay, several laboratories
